Screening data from PubChem.
MITF inh = MITF inhibitors, primary screen, biochemical, AlphaScreen, human | inhibition, % at 2.6 µM | AID 1259374, 2018 | actives 0.91% (n = 650,000) | Microphthalmia-associated transcription factor (Homo sapiens), O75030 | AlphaScreen MITF homodimerization, bead proximity signal; in the data active = inhibition above about 50%;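 note: 0% = vehicle wells with protein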
FBW7 act = FBW7 E3 ligase activators, primary screen, biochemical, AlphaScreen, human. AlphaScreen FBW7–phospho-cyclin E peptide binding, activator screen. normalized activity (activation), % at 26.1 µM. actives 0.13% (n = 650,000); in the data active = normalized activity above about 1.9%;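 note: purified mutant Fbw7 with reduced substrate affinity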
GPR151 activ = activators of human GPR151, primary screen, cell-based, PathHunter beta-arrestin, luminescence; activation, % at 11.2 µM; AID 1508602, 2020; PathHunter beta-arrestin GPR151 cells; actives 1% (n = 650,000); in the data active = activation above about 4.9%;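 note: 0% = median of compound wells and 100% = cells with positive control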
Target sequence (Q8TDV0 whole entry, looked up): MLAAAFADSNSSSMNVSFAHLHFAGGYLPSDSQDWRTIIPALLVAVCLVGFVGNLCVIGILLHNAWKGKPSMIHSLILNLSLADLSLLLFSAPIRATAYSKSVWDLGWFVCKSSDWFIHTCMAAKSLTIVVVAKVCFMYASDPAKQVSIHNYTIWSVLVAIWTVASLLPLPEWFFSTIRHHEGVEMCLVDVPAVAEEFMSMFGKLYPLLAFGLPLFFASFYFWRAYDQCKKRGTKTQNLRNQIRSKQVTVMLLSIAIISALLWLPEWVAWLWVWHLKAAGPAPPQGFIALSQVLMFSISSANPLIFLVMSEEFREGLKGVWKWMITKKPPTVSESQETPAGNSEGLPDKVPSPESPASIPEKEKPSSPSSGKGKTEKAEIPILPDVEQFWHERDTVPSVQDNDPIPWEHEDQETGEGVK
TEAD-YAP block = TEAD-YAP interaction inhibition, primary screen, TEAD-YAP interaction inhibitor project, luminescence, HEK-TIYL cells; inhibition, % at 9.12 µM; AID 1259422, 2018; TEAD-Gal4/YAP UAS-luciferase luminescence; actives 1.4% (n = 640,000); in the data active = inhibition above about 32%;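 note: 0% = median of test compound wells and 100% = reference inhibitor wells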
Numbers without * were called inactive. The list is not random: actives were taken first. Their share in the collection is about 3.5%.

SMILES	MITF inh	FBW7 act	GPR151 activ	TEAD-YAP block
Cc1nc2ccccc2n1CC(O)COc1ccc(C(C)C)cc1 (configuration not stated)	-2.6	-0.1	-0.4	48.5*
CC1Cc2ccccc2N1CC(=O)Nc1sc2c(c1C#N)CCC2 (configuration not stated)	-2.3	-0.1	1.0	38.3*
c1cc2ccc3ncc(-c4ccc(-c5ccn[nH]5)cc4)cc3c2cn1	12.1	2.0*	0.2	-17.6
O=C(CN1CCC(c2cccnc2)CC1)Nc1nccs1	5.8	-0.1	1.7	-2.0
O=C(O)C1Nc2c(O)cc(Cl)c([N+](=O)[O-])c2C2C=CCC12 (configuration not stated)	108.0*	-0.4	-0.6	-6.5
CN(C)Cc1c(C(=O)N/N=C/c2ccc(O)cc2)nnn1-c1nonc1N	-10.8	-0.1	0.4	-1.5
CCN1C(=O)c2cccc3c(N4CCCC4)ccc(c23)C1=O	-8.0	2.1*	-1.4	-5.2
Cc1cccc(-c2noc(-c3ccc(C(C)(C)C)cc3)n2)c1	-1.5	-0.1	-0.2	48.7*
CN(C)c1ccc(/C=C(/C#N)c2ccc(C#N)cc2)cc1	6.8	0.8	3.6	-60.3
O=C(c1ccc(Nc2nccc(-c3cncc(N4CCOCC4)c3)n2)cc1)N1CCOCC1	0.5	-0.1	1.1	51.5*
Cc1nnc(SCC(=O)Nc2nc3c(s2)CC(C)CC3)s1 (configuration not stated)	1.6	-0.1	0.4	-16.4
COc1cc(OC)cc(C(=O)N2CC(=O)Nc3ccc(Br)cc3C2c2ccccc2)c1 (configuration not stated)	0.5	-0.2	-1.2	-4.2
COc1ccc(C2=CC(c3cccc(C)c3)n3ncnc3N2)cc1 (configuration not stated)	1.4	-0.2	0.0	46.0*
c1coc(Cn2nnnc2CN2CCN(C3CCCC3)CC2)c1	-1.4	0.1	0.9	-2.1
CC1=C(C(=O)OC(C)C)C(c2cccs2)C2=C(CC(c3cccs3)CC2=O)N1 (configuration not stated)	-6.1	0.0	0.1	37.2*
Cc1ccc(S(=O)(=O)c2cc(O)c3ccccc3c2NS(=O)(=O)c2ccc(Cl)cc2)cc1	8.6	-0.1	-0.7	1.7
COc1ccc2ccccc2c1/C=C1/C(=O)NC(=O)N(Cc2ccco2)C1=O	76.4*	0.0	-1.1	4.2
C=CCn1c(SCC(=O)N2CCN(c3ccccc3)CC2)nnc1-c1ccccc1O	21.8	0.4	-2.4	33.3*
CCOc1ccc(NC(=O)C2=C(C)NC(=O)NC2c2ccc(Cl)cc2Cl)cc1 (configuration not stated)	-6.4	-0.1	-0.1	40.3*
CC(=O)c1c(C)[nH]c(C(=O)OCC(=O)Nc2ccc(F)c(Cl)c2)c1C	-8.1	0.4	3.0	34.7*
O=C(Nc1nc(-c2ccccc2)cs1)c1ccc(S(=O)(=O)N2CCc3ccccc32)cc1	0.4	-0.3	-1.8	-0.3
CCc1ccccc1NC(=O)c1ccc(NCc2ccc(C)cc2)c([N+](=O)[O-])c1	0.8	-0.2	3.6	56.8*
O=C(Nc1ccc(Br)cc1)c1ccc(F)c(S(=O)(=O)N2CCCc3ccccc32)c1	-5.6	-0.1	-1.1	46.2*
COc1ccc2cc3c(N)nn(C(=O)Cc4c[nH]c5ccccc45)c3nc2c1	4.8	-0.1	-0.1	74.7*
Cc1cc(C(C)(C)C)ccc1OCCCNCCN	9.8	-0.1	4.2	1.3
SMILES	MITF inh	FBW7 act	GPR151 activ	TEAD-YAP block
N#Cc1c(NC(=O)CCc2ccccc2)sc2c1CCC2	-5.1	0.0	0.9	39.5*
Cc1ccc(OCC(=O)Nc2ccc(F)cc2F)c([N+](=O)[O-])n1	-8.9	0.0	2.2	-59.0
O=C(O)COc1cc([N+](=O)[O-])cc2cccnc12	15.8	-0.6	2.6	-4.0
CCOC(=O)c1ccc(N=C2SC(C(=O)Nc3cccc(OCC)c3)CC(=O)N2C)cc1 (configuration not stated)	7.0	0.4	0.0	-15.5
CCOCCCn1c(=S)[nH]c2cc(C(=O)N3CCN(Cc4ccc5c(c4)OCO5)CC3)ccc2c1=O	5.5	0.2	2.1	43.0*
CCOC(=O)C1=C(C)N=c2s/c(=C\c3ccc(O)c(OCC)c3)c(=O)n2C1c1ccc(N(C)C)cc1 (configuration not stated)	-2.9	-0.2	2.1	1.6
Cc1nn(Cc2ccccc2)c(C)c1/C=N/NC(=O)Cn1nnc(-c2ccccc2)n1	7.7	0.1	1.2	-5.6
Nc1c(C(=O)NCCC2=CCCCC2)sc(=S)n1CCc1ccccc1	-0.8	-0.2	-0.3	-10.7
CC(C)(C)NC(=O)C(=O)N/N=C/c1ccccc1O	53.0*	-1.8	0.1	-44.4
CS(=O)(=O)Nc1cccc(C2=NN3C(C2)c2ccccc2OC3c2ccccc2)c1 (configuration not stated)	1.4	-0.1	-0.1	-22.5
CCOc1ccc(NC2=NCC(=O)N2c2ccccc2)cc1	-9.7	-0.1	0.5	-0.5
CC(C)[C@H]1CN(Cc2ccccc2F)CCN1C(=O)CCn1ccnc1	-11.6	0.0	-1.6	4.5
O=C(NCCc1nnc2ccc(SCc3cccc(F)c3)nn12)c1ccccc1	0.7	0.1	-0.4	21.3
O=C1CCCN1CCCNc1cc(Cl)ncn1	8.9	0.1	0.0	5.2
COc1ccc(CCNc2ncnc3c2oc2ccccc23)cc1OC	4.3	0.0	4.4	45.7*
COc1ccc(OC)c(C2C3=C(CCCC3=O)Nc3ccc4ncccc4c32)c1 (configuration not stated)	-8.5	0.1	0.2	-4.1
COc1ccc(-n2ncc3c(Nc4ccc(C)cc4C)ncnc32)cc1	6.3	0.0	-0.5	-29.9
CCOc1ccc(NC2=CC(=O)CCC2)cc1	-3.9	-0.1	1.0	-1.3
Nc1cccc(-c2nc(Nc3ccc(N4CCOCC4)cc3)c3[nH]cnc3n2)c1	-11.7	-0.3	-2.0	60.1*
O=C(C1CCC1)N1CCOc2ccc(CN3CCN(c4ccccn4)CC3)cc2C1	-4.3	-0.1	-1.5	3.1
Cc1cc(/C=C2\C(=O)NC(=O)N(Cc3ccco3)C2=O)c(C)n1C1CC1	62.4*	-0.5	-2.2	-3.7
COC(=O)C1=C(N)n2c(s/c(=C/c3ccco3)c2=O)=C(C(=O)OC)C1c1ccco1 (configuration not stated)	18.5	0.4	0.5	49.1*
Cc1ccc(/C=C2/SC(=S)N(c3ccc(O)c(C(=O)O)c3)C2=O)o1	82.8*	-0.2	-0.8	-1.5
COc1ccc(CNC(=O)c2cc3c(C)nc4ccccc4c3o2)c(OC)c1	-8.9	-0.1	0.2	34.2*
COC(=O)c1ccc(N2CCOCC2)c(NS(=O)(=O)c2ccc(OC)cc2)c1	7.1	0.0	-0.7	58.3*
Cc1ccc(S(=O)(=O)N2CCCC2CNC(=O)C(=O)Nc2cccc(C)c2C)cc1 (configuration not stated)	12.7	0.0	1.3	3.8
